GoLoco inh red – blocks human Gai1 binding to RGS12 GoLoco peptide, red readout | 230,000 tested, 0.44% active | P63096 | AID 880 | Gai1:RGS12 GoLoco peptide FP, rhodamine, 10 min | Potency, µM (highest dose often 61.6 µM), inactives show at the top dose activity, negative = inhibition, hits mostly inhibitors; active means well fitted inhibition curve with a large enough effect, not every such curve was filed as active; inactive means no such curve, though single readings can be large or run the other way; further: on the % scale 0 is the no-effect control and ±100 the full control effect; nearly all actives have a fitted effect of over 30% in size
Target sequence (P63096 whole entry, looked up): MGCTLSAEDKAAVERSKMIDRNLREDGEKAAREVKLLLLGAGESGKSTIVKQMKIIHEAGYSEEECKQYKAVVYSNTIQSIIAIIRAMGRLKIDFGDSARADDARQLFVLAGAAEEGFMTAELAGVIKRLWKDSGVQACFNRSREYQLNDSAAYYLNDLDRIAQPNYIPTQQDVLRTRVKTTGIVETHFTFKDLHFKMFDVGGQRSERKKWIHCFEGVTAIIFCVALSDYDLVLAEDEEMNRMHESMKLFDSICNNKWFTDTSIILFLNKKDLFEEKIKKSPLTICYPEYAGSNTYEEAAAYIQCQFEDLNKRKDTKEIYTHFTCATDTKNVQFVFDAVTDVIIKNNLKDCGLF
TRb SRC2 PPI – inhibitors of human thyroid hormone receptor beta-SRC2 interaction | TRbeta-SRC2 peptide binding, fluorescence polarization; receptor liganded with 1 µM T3 | 280,000 tested, 0.065% active | AID 1469 | P10828 | Potency, µM (series often up to 106 µM), without a hit: top-dose activity change, negative = inhibition, usual class: inhibitors;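 further: plate controls were bound peptide for no effect and peptide without receptor for full effect; nearly all actives have a fitted effect of over 50% in size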
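Human TRb LBD (0.6 uM) plus Texas Red-labeled SRC2 peptide (20 nM), 1uM T3, 5% DMSO, 5 hr at ambient temperature. Decreased polarization (555/632 nm) flags inhibition; data normalized to free and bound peptide controls.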
TexasRed fluor – alters Texas Red total fluorescence, flagging assay interference | TRb/SRC2 Texas Red total fluorescence interference | Potency, µM (titrated, usually from 106 µM), for inactives: top-dose fluorescence change, negative = quenching | 280,000 tested, 0.29% active | AID 1479; active means well fitted curve in either direction with a large enough effect; inconclusive means small, poorly fitted or top-dose-only effect; further: on the % scale 0 is the no-effect control and ±100 the full control effect
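Flags fluorescent or light-absorbing compounds by total fluorescence, S + 2P, at 555 nm excitation and 632 nm emission. Mixture: 20 nM Texas Red SRC2 peptide, 0.6 uM human TRb LBD, 1 uM T3, 5% DMSO; compound exposure 5 h at ambient temperature.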
ERG Ets-DNA blk – ERG Ets/DNA interaction inhibition. P11308. fluorescence polarization, His-ERG Ets domain / labelled DNA. Potency, µM (top dose mostly 76.9 µM), inactives show at the highest dose FP activity, negative = inhibition, hits mostly inhibitors. 370,000 tested, 0.028% active. AID 624246; active means well fitted inhibition curve with a large enough effect in the polarisation, with a control signal flat; inconclusive means small, poorly fitted or top-dose-only effect, or effect the other way, or a change in a side signal; inactive means no such curve, though single readings can be large or run the other way; the % refers to the polarisation;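 further: polarization taken with two DNA probes labelled with fluorescein and Texas red; % of control where 0% means no effect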
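His-tagged ERG Ets domain (1 uM in the protein solution; 300mM KCl, 50mM Tris-HCl, 1mM EDTA, 1mM DTT, pH 7.5) received compound, then a probe mix of 5 nM fluorescein-DNA and 100nM Texas-615-DNA. Fluorescence polarization was read for both dyes.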
RECQ1 helicase – inhibitors of human RECQ1 DNA helicase. RECQ1 DNA unwinding, red fluorescence kinetic read. Potency, µM (highest dose often 57.3 µM), for inactives: at the highest dose activity, negative = inhibition, usual class: inhibitors. 240,000 tested, 0.54% active;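 further: plate controls were vehicle for no effect and no enzyme for full effect; nearly all actives have a fitted effect of over 30% in size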
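50 nM RECQ1T1 preincubated 15 min with compound in Tris pH 8.0 buffer with MgCl2, DTT, Tween-20 and 2.5 ug/ml poly(dI-dC); started with 200 nM TAMRA/BHQ-2 forked duplex and 2 mM ATP. Unwinding read as fluorescence (525/598 nm), two reads 2 h apart.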
BLM helicase inh – blocks DNA unwinding by human BLM helicase; P54132; recombinant BLM DNA unwinding, fluorescence dequenching; Potency, µM (top dose mostly 56.1 µM), for inactives: at the highest dose activity change, negative = inhibition, usual class: inhibitors; 350,000 tested, 0.2% active;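 further: plate controls were vehicle for no effect and no enzyme for full effect; nearly all actives have a fitted effect of over 35% in size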
The depositor's hits bear a star; i = inactive; ? = inconclusive; · = no result shown; ! = not active in a repeat; [ ] = remark or other dose. A selection: hits, their analogues and other compounds. The true share with any hit is near 0.71%. Unless noted, the call rests on the fitted dose curve; in most records, active means well fitted curve in the direction sought with a large enough effect; inconclusive means small, poorly fitted or top-dose-only effect, or another doubt; inactive means no such curve, though single readings can be large; an effect the other way counts as inactive or inconclusive. Potency means the concentration at half of the fitted maximal effect.

SMILES | GoLoco inh red | TRb SRC2 PPI | TexasRed fluor | ERG Ets-DNA blk | RECQ1 helicase | BLM helicase inh
COc1ccc(C)c2sc(N(Cc3cccnc3)C(=O)CCc3ccccc3)nc12 | · | 4% | 1% | 0% | · | -12%
O=C(O)C1Nc2c(cccc2C(F)(F)F)C2C=CCC12 (configuration not stated) | · | · | · | · | · | -7%
Nc1nc(N2CCOCC2)cc(=O)[nH]1 | 20µM* | -14% | 1% | -5% | -1% | -2%
CCCn1cc(S(=O)(=O)c2ccc(C)c(C)c2)c(=O)c2cc(F)c(N3CCCCC3)cc21 | · | -21% | 282µM*[quencher] | 5% | · | 0%
Cc1ccc(Cl)cc1NC(=O)CN1C(=O)C(C)(C)c2cc(S(=O)(=O)N3CCCCC3)ccc21 | · | -20% | 0.0045µM*[quencher] | 0% | · | -7%
COc1c(-c2ccc(O)c(O)c2)oc2cc(O)cc(O)c2c1=O | 1% | -4% | -3% | 15% | 18µM*! | 11µM*!
C=Cc1ccccc1Br | · | 0%[201 µM] | 0%[201 µM] | · | · | ·
O=C(NCc1ccco1)c1cccn2c(=O)c3cc4ccccc4cc3nc12 | -9% | -10% | -12% | · | ? | 20µM*
Cc1[nH]c(=O)cc2ccccc12 | 8.9µM* | 9% | 0% | -1% | -1% | 1%
COC(CC(=O)NNC(=S)Nc1ccccc1)OC | 12% | 8% | -2% | 0% | 14µM* | 1%
O=C(CCN1C(=O)/C(=C/c2ccc(Cl)cc2)SC1=S)Nc1cccc(C(=O)O)c1 | · | · | · | 62% | · | ?
CC1CCN(c2oc(/C=C/c3ccc(F)cc3)nc2C#N)CC1 | · | -5% | -2% | -5% | · | -6%
O=c1c(S(=O)(=O)c2ccccc2)cn(Cc2ccccc2)c2cc(N3CCOCC3)c(F)cc12 | · | 0% | ? | 6% | · | -5%
NS(=O)(=O)c1ccc(NC(=S)NC(=O)c2ccc(-c3ccccc3)cc2)cc1 | -25% | -22%[53 µM] | 0.32µM*[quencher] | -7% | -1% | 3%
O=C(C1=NN[C@@H]2C(=O)N(c3cccc(F)c3)C(=O)[C@H]12)C(c1ccccc1)c1ccccc1 | 17% | -1% | -2% | 7% | -6% | -2%
O=C1C(O)=C(O)C(=O)C(O)=C1O | 25µM* | 3% | 1% | · | -17% | ?
CC(=O)N1N=C(c2ccc(C)cc2)CC1c1cn(-c2ccccc2)nc1-c1cccs1 (configuration not stated) | · | -7% | 100µM*[quencher] | 3% | · | -3%
C=C(C)C(=O)Nc1cccc(C2=NOC3(C2)C[C@@H](C(N)=O)N(C(=O)C2(C)CC2)C3)c1 (some centres not stated) | -1% | -9% | -3% | -7% | 10µM* | 4%
COC(=O)c1ccccc1S(=O)(=O)N1CCc2nc(-c3ccc(OC)cc3C)c3c(c2C1)CO[C@@H](c1ccccc1)C3 | -1%[14.2 µM] | -1%[11.2 µM] | -3%[11.2 µM] | · | -11%[11.5 µM] | -4%[12.4 µM]
O=C(COc1ccccc1[N+](=O)[O-])N/N=C/c1ccc(OC(=O)c2ccco2)cc1 | 1% | -11% | 282µM*[quencher] | 10% | -7% | -8%
CN(C)c1ccc(N/C=C/C(=O)c2ccccc2)cc1 | 68% | 32µM* | 45µM*[fluorescent] | 0% | -2% | -14%
NC(=O)C[n+]1cccc2ccccc21 | 11µM* | -11% | -2% | -3% | -8% | -3%
CCOc1ccc(S(=O)(=O)NCCSCc2ccco2)cc1 | 17% | -1% | 1% | · | -10% | -8%
c1ccc(B(c2ccccc2)c2ccccc2)cc1 | · | 2%[201 µM] | 1%[201 µM] | · | · | ·
